ALDH1A1 inh – inhibitors of human aldehyde dehydrogenase 1A1; P00352; AID 1030; actives 7.3% (n = 220,000); Purified ALDH1A1, NADH fluorescence, propionaldehyde substrate; Potency, µM (series often up to 75.3 µM), hits mostly inhibitors
PNC inhibitor – blocks assembly of the perinucleolar compartment | PC3M PTB-GFP, PNC prevalence imaging, 16 h; stronger effect = lower value | actives 3.1% (n = 140,000) | activity change (PNC), negative = inhibition, % at 10 µM;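 active = readout at or below -70, meaning at least 70% loss of cells showing the perinucleolar compartment, a nuclear body marking cancer cells; inconclusive = readout between -30 and a set limit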
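PC3M cells stably expressing PTB-GFP, 750–1000 cells/well, treated 16 h at 37 °C with compound (23 nl of library stock), in duplicate. After paraformaldehyde fixation and Hoechst stain, imaged at 20x; PNC prevalence scored by image analysis.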
HPGD block – HPGD (human) dehydrogenase inhibition. P15428. purified HPGD, NADH fluorescence kinetic, PGE2 substrate. Potency, µM, usual class: inhibitors. actives 4.3% (n = 150,000). AID 894
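NADH formation kinetics: reaction with 30 uM PGE2 and 1 mM NAD+ (final), 20 nM enzyme, Tris-HCl pH 8 with Tween 20, after 15 min compound preincubation at room temperature. Fluorescence change, last versus first of five reads.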
Numbers stand for hits; - = inactive; ? = inconclusive; . = no result shown. A selection: hits, their analogues and other compounds. The true share with any hit is near 11%. Unless noted, calls follow the shape of the dose curve; as a rule, active = well fitted inhibition curve with a large enough effect (not every such curve was filed as active); inconclusive = small, poorly fitted or top-dose-only effect, or another doubt; inactive = no such curve, though single readings can be large or run the other way.

SMILES	ALDH1A1 inh	PNC inhibitor	HPGD block
COC(=O)c1c(N)sc(C(=O)N2CCOCC2)c1C	?	?	-
COc1cccc(CNC(=O)C2CCN(S(=O)(=O)c3cccs3)CC2)c1	?	?	-
CCN(CC)c1ccc(NC(=O)c2cnccn2)cc1S(=O)(=O)Nc1ccc(OC)cc1	-	?	-
CCC(=O)Nc1nonc1-c1nc2ccccc2n1Cc1ccccc1	?	?	-
O=C(CCCCCNC(=O)c1ccccc1)N/N=C/c1ccc(O)cc1O	-	?	28µM
O=C(CSc1nc2ccccc2s1)NC(=O)NCc1ccco1	32µM	-	25µM
CCn1c(SCC(=O)N/N=C/C=C\c2ccccc2[N+](=O)[O-])nc2ccccc21	?	-	-
Cc1cc(Nc2cc(F)ccc2C)n2ncnc2n1	-	-	-
COc1ccc(/C=C/C(=O)NCC(=O)N/N=C(/CCC(=O)O)c2ccccc2)cc1	-	.	.
CC(C)NC(=O)c1ccc2c(=O)n(CC3CCCO3)c(=S)[nH]c2c1 (stereo unspecified)	1.4µM	.	.
Fc1ccc(-c2cc(-c3nnc4n3CCCCC4)c3ccccc3n2)cc1	-	-	-
COc1ccc(NCc2nnc(SCC(=O)c3ccc(OC)cc3)n2C)cc1	6.3µM	-	-
Clc1ccc(-n2ncc3c(NCc4ccco4)ncnc32)cc1	-	-	-
COCCCN(C(=S)Nc1cc(C)cc(C)c1)C(C)c1ccncc1 (stereo unspecified)	-	-	-
CCOC(=O)C1CCN(C(=O)CS(=O)Cc2nc(-c3ccc(C)cc3)oc2C)CC1 (stereo unspecified)	25.1µM	-	-
CC(C)Sc1nc(C(F)(F)F)cc(=O)n1-c1ccccc1	-	-	-
Fc1ccc(F)c(C2=NNC(=Nc3ccccc3F)SC2)c1	16µM	?	16µM
CCN(CC)CCNC(=O)c1ccc(NC(=O)c2ccc(Cl)c(S(=O)(=O)Nc3ccccc3OC)c2)cc1	-	?	-
CC(=O)Nc1ccc(-c2nn[nH]n2)cc1Cl	-	-	-
O=C(CSc1nnc([C@@H]2CCCN2)o1)c1ccc(Cl)cc1	22µM	-	-
O=c1oc2ccccc2c(NCc2ccccc2F)c1[N+](=O)[O-]	1.1µM	-	16µM
CC(C)(C)CC(=O)NC(=S)NCc1ccco1	-	.	.
Brc1cc(Oc2cc(Br)c(Br)c(Br)c2Br)c(Br)c(Br)c1Br	-	.	-
Oc1cccc(O)c1O	1.5µM	.	10µM
CC(=O)c1ccc(OCC(O)CN2CCN(c3ccccn3)CC2)cc1 (stereo unspecified)	-	?	-
SMILES	ALDH1A1 inh	PNC inhibitor	HPGD block
[N-]=[N+]=CC(=O)C(Cc1ccccc1)N1C(=O)c2ccccc2C1=O (stereo unspecified)	2.8µM	-	-
CCN(CC(=O)NC1CCS(=O)(=O)C1)S(=O)(=O)c1ccc(C)c(C)c1 (stereo unspecified)	-	-	-
CNC(=S)NNC(=O)CCn1nc(C)c(Br)c1C	-	-	-
COc1ccc2cc(S(=O)(=O)N3CCCCC3)ccc2c1S(=O)(=O)N1CCCCC1	0.18µM	?	-
CCOCCCNC(=O)c1cn(CC(C)C)c(=O)c2cc(OC)c(OC)cc12	20µM	-	-
C=CCN1CN(Cc2ccco2)CNC1=S	-	-	-
CC(=O)Cc1nsc(NC(=O)c2ccc(-c3ccccc3Cl)o2)n1	?	-	?
COc1ccc(C(C(=O)NC(C)(C)C)N(C(=O)CNC(=O)c2cccs2)c2ccc(C)cc2)cc1OC (stereo unspecified)	-	-	-
CCc1ccc(OCC(=O)Nc2cccc3c2CCCC3)cc1	-	-	-
CCOC(=O)c1c(C)c(C(=O)NCC2CCCO2)c(C)n1CC (stereo unspecified)	?	?	22µM
CC(C)OC(=O)c1cccc(C(=O)Oc2ccccc2)n1	-	-	-
O=C(Cc1sc(Nc2ccccc2)nc1-c1ccccc1)NCc1ccccc1	-	?	.
COc1cc(C=O)ccc1OCCOCCOc1cc(C)ccc1Cl	-	-	.
COc1ccc(Cl)cc1S(=O)(=O)Oc1ccc(NC(C)=O)cc1	-	?	-
COc1ccc(N(C(C)C(=O)N/N=C/c2cccnc2)S(C)(=O)=O)cc1 (stereo unspecified)	-	.	.
Nc1n[nH]c(N)c1N=Nc1ccc2c(c1)OCO2	-	.	.
O=c1[nH]c(SCc2ccccc2Cl)nc2[nH]ncc12	-	.	.
COC(=O)c1ccc(CN2CCN(Cc3ccc(C(=O)OC)o3)CC2)o1	22.4µM	-	-

Screening results deposited in PubChem by National Center for Advancing Translational Sciences (NCATS).
